PubChem BioAssay AID602123 (The Scripps Research Institute Molecular Screening Center, 2011)
About 1,500 (0.42%) of roughly 360,000 compounds were called active. Cut-off read from the data, not from the text of the source: active = inhibition above about 13% (passing the limit was not always enough); inactive = the rest. The list comes from a sample in which actives are over-represented; it also holds similar structures and randomly drawn compounds.

Target: Lon protease (Escherichia coli (strain K12)) (UniProt P0A9M0)
Sequence (P0A9M0 whole entry, looked up): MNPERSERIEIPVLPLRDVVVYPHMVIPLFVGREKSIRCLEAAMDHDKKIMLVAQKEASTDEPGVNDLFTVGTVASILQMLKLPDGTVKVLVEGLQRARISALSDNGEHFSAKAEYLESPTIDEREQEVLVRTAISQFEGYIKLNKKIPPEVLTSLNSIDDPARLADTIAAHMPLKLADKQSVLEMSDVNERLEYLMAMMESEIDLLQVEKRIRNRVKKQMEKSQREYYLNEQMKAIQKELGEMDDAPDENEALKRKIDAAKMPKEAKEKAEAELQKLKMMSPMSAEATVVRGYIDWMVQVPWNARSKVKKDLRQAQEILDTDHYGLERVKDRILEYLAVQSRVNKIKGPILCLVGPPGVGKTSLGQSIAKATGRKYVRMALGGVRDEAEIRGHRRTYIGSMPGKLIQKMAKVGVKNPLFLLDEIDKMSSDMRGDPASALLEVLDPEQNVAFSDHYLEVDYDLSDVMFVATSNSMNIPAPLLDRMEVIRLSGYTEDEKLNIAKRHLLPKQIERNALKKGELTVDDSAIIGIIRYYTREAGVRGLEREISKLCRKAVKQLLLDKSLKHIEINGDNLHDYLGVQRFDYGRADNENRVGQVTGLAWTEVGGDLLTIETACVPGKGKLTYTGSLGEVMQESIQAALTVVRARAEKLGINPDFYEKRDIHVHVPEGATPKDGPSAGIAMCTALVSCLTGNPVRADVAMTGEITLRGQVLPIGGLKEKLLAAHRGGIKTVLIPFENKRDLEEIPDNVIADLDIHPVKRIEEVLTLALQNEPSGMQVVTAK
Experiment: inhibitors of E. coli Lon protease, primary screen, biochemical, fluorescence polarization (AID 602123);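 note: 0% = enzyme with probe and DMSO and 100% = no enzyme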
Settings: purified E. coli Lon protease, at 7.94 µM, stronger effect = higher value

inhibition, active:
CCCC(O)(CCC)C(=O)NN(C(=O)CCl)c1cccc(C)c1 12.8%
CNS(=O)(=O)c1ccc2c(c1)[nH]c(=S)n2C 62.6%
COc1ccc(C(=O)NC(C)CCc2ccccc2)c(OC)c1 (centres undefined) 35.8%
Nc1ccccc1/C=N\N=C/c1ccccc1N 25.9%
O=C(C1=C(O)C(=O)N(c2ncccn2)C1c1cccs1)c1ccco1 (centres undefined) 44.3%
COc1ccc(Nc2ccc([N+](=O)[O-])cn2)cn1 20.9%
Cc1ccccc1Nc1nc(N)nc(CN2CCN(c3ccccn3)CC2)n1 16.7%
CCN1CC=C2C(C#N)=C(N)C(C#N)(C#N)[C@H](c3ccoc3)[C@H]2C1 120%
Cc1ccc(S(=O)(=O)CCC(=O)OCc2ccccc2)cc1 15.9%
COc1cc([C@H](Cc2ccccc2)NC(C)=O)oc(=O)c1 17.6%
COc1ncnc2c1N=C1CC(C)(C)CC(N)=C1S2 65.4%
CCOC(=O)N1CCC(NC(=O)Cc2cn(C)c3ccccc23)CC1 15.9%
Nc1ccc2nc3c(=O)[nH]c(=S)[nH]c3nc2c1 182%
COCCNC(=O)Nc1ccc2nc(-c3ccco3)c(-c3ccco3)nc2c1 25.9%
Cc1coc2c(O)cc3c(c12)OC1(N2CCCCC2)C(=O)NCCCC31 (centres undefined) 29.9%
Cc1cccn2c(=O)c3cc(C#N)c(=NC(=O)c4cccnc4)n(CC4CCCO4)c3nc12 (centres undefined) 21.1%
CCCn1c(SCC(=O)Nc2c(C)cccc2C)nnc1C(C)C 14.6%
COc1ccc(S(=O)(=O)N2CCOCC2)cc1NC(=O)Cc1c(F)cccc1Cl 20.4%
COc1ccc2[nH]c(C)c(CCN(Cc3cccs3)C(=S)Nc3ccccc3OC)c2c1 18.1%

inhibition, inactive:
N#Cc1c(N)nc2c3c(sc(=N)c2c1N)NC(=O)CC3c1ccccc1Cl (centres undefined) -13.5%
CCS(=O)(=O)N1CCCC(C(=O)NCCCN(C)Cc2ccccc2)C1 (centres undefined) 0.57%
Nc1cc(=O)n(Cc2ccccc2)c(=O)n1Cc1ccccc1 -0.35%
Cc1nn(CC(=O)Nc2ccc(C#N)cc2)c(C)c1[N+](=O)[O-] -15.5%
C[C@H](CO)N1C[C@H](C)[C@@H](CN(C)C(=O)c2cccc(F)c2)Oc2cc(-c3cncnc3)ccc2S1(=O)=O -3.93%
COC(=O)[C@]12CCCCC=C1N(CCC1=CCCCC1)C(=O)[C@H](CC(=O)NCC1CCCCC1)C2 -2.93%
CCN(CC(=O)NCc1cccs1)C(=O)c1ccccc1F -7.98%
COc1ccc(NC(=O)CC2C(=O)OCC3CCCCN32)cc1Cl (centres undefined) 1.67%
COc1cc(Cl)c(C)cc1NC(=O)CSc1nnc(-c2ccco2)n1CC(C)C -5.33%
C=CCc1cccc2cc(C(=O)Nc3ccc(NC(C)=O)cc3)c(=O)oc12 -3.06%
Oc1ccc(N2CCN(C(=S)NCc3ccccc3)CC2)cc1 4.95%
Clc1ccc2c(c1)C1=C(C(c3ccncc3)O2)C(c2ccc(Br)cc2)n2ncnc2N1 (centres undefined) 0.69%
Cc1cccc(N(Cc2ccccc2)C(=O)c2ccccc2F)c1 0.91%
COc1ccc(C2CC(c3cccs3)Nc3nnnn32)cc1 (centres undefined) -1.58%
CCCCC(O)(CCCC)C(=O)NN(C(=O)CCl)c1ccccc1 -2.85%
CC(C)CCN(C(=O)c1csnn1)C(C(=O)NC1CCCC1)c1ccccc1 (centres undefined) 5.69%
Cc1ccccc1Nc1nc(N)nc(CSc2nnc3ccccn23)n1 7.49%
O=C(CCS(=O)(=O)c1ccccc1)NC1CCCC1 0.44%
Cc1[nH]c2ccccc2c1CCN(Cc1cccs1)C(=S)NC(C)(C)C -6.78%
C/C(=N/NC(=O)CSc1ccccn1)c1ccc([N+](=O)[O-])cc1 -0.59%
CNc1cnc(-c2cc(OC)c(OC)c(OC)c2)cn1 1.98%
CSc1nc(C)nc(C2CC2)c1C#N 5.92%
CCOc1cc(S(=O)(=O)NC2CC(C)(C)NC(C)(C)C2)ccc1F -9.09%
Cc1cc(Br)ccc1NC(=O)CN(C)C(=O)CN1C(=O)NC2(CCCC2)C1=O -8.08%
CCN(CC)Cc1c(C(=O)N/N=C/c2cccc(OCc3ccc(F)cc3)c2)nnn1-c1nonc1N 5.3%
COC(=O)CNS(=O)(=O)c1ccc(Cc2ccc(S(=O)(=O)NCC(=O)OC)cc2)cc1 5.06%
O=C(C1CC(=O)N(c2ccc(Br)cc2)C1)N1CCCC1 (centres undefined) -8.68%
CCn1cc(/C=C(\NC(=O)c2ccc(C)cc2)C(=O)NCCN2CCOCC2)c2ccccc21 -56.3%
Cc1nc2nc3c(cn2n1)C(=O)CC(c1ccccc1)C3 (centres undefined) 6.37%
CCOC(=O)Cn1c(SC)nc2sc3c(c2c1=O)CC(C)(C)OC3 -4.5%
COCCN(C(=O)c1ccccc1F)c1c(N)n(Cc2ccccc2)c(=O)[nH]c1=O 2.64%
O=C(O)c1ccc(OCC2CCCO2)cc1 (centres undefined) -7.47%
O=C(CCCn1c(=O)c2sccc2n(CC(=O)NCC2CCCO2)c1=O)NCc1ccco1 (centres undefined) -1.12%
Cc1cccc(C)c1N1CCN(S(=O)(=O)N2CCCCC2)CC1 2.21%
CC1(C)NC(=O)N(CC(=O)Nc2ccc(-c3ccccc3)cc2)C1=O -5.51%
Cc1ccc(S(=O)(=O)CCC(=O)OCC(=O)NCCc2ccc(S(N)(=O)=O)cc2)cc1 -12.1%
O=C(C1CC1)N1N=C(c2ccc(Br)cc2)CC1(O)C(F)(F)F (centres undefined) -8.02%
CC(C)n1c(O)c(N=Nc2ccccn2)c2ccccc21 -4.1%
O=C(CCCn1c(=O)oc2ccccc21)Nc1cccnc1 0.74%
Cn1cc(CCC(=O)NC2CC2)c2ccccc21 0.25%
CN1/C(=c2/s/c(=C3/C(=O)N(c4ccccc4)NC3=Nc3ccccc3)n(C)c2=O)C(C)(C)c2ccccc21 -167%
COc1ccc(NC(=S)NCc2cccs2)c(OC)c1 -8.04%
CCN1CCN(C(=O)CN(C)S(=O)(=O)c2ccc3ccccc3c2)CC1 -4.47%
CCN(CC(=O)NCc1ccc(Cl)cc1)C(=O)CSc1ccccc1 -3.84%
CC1CC(C)CN(c2ccc(S(=O)(=O)N3CCOCC3)cc2)C1 (centres undefined) 4.68%
CSc1ccc(S(=O)(=O)N2CCC(C(=O)NCCc3ccccc3)CC2)cc1 11%
O=C(C1CCN(S(=O)(=O)Cc2ccccc2)CC1)N1CCCc2ccccc21 -0.35%
CCN(CC(=O)NC1CCS(=O)(=O)C1)c1nc(-c2cccnc2)nc2ccccc12 (centres undefined) -4.31%
CCCOn1c(-n2nc(C)cc2C)nc2ccccc2c1=O -4.29%
O=C(O)Cc1ccc(NC(=O)C2CCCCC2C(=O)O)cc1 (centres undefined) -2.29%
CCCC(=O)OCC(=O)Nc1cc(Cl)ccc1[N+](=O)[O-] 5.89%
Cc1cc(-c2nnc(CCC(=O)NC(c3ccccc3)c3ccccc3)o2)no1 5.3%
COC(=O)c1cccc(C(=O)N2CCC(CCC(=O)NCc3ccc(F)cc3)CC2)c1 -6.42%
O=C1CCC(=O)N1c1ccc(NCCc2ccccc2F)c([N+](=O)[O-])c1 0.67%
Cc1ccc2nc(N3C(=O)C(O)=C(C(=O)c4ccco4)C3c3cccc(O)c3)sc2c1 (centres undefined) -1.95%
COc1cccc(N(CC(=O)NCc2ccccc2)C(=O)CCC(=O)Nc2nccs2)c1 -5.92%
N#CC1=C(N)Oc2cc(O)ccc2C1C1CCCCC1 (centres undefined) -1.88%
COc1ccc(-c2csc(C(O)c3cccc(Cl)c3)n2)cn1 (centres undefined) -11.3%
Cc1nc(N)sc1-c1ccccc1 -2.59%
NC(Cc1ccccc1)c1csc(Nc2cc(Oc3ccccc3)ncn2)n1 (centres undefined) -2.31%
CCN1C(=O)[C@H]2[C@@H](c3ccc(-c4ccc(OC)cc4)cc3)N[C@@](Cc3ccccc3)(C(=O)OC)[C@H]2C1=O -4.73%
CCOCCCNC(=O)C(NC(=O)c1ccccc1O)c1ccccc1 (centres undefined) 10.1%
O=S(=O)(NC1CCCCC1N1CCN(c2ccccc2F)CC1)c1ccccc1 (centres undefined) -9.13%
CC(C)(C)C(=O)c1c(N)[nH]c(C(=O)c2ccccc2)c1-c1ccc(F)cc1 -14.5%
O=C(CNCCO)NC12CC3CC(CC(C3)C1)C2 1.03%
COc1ccc2oc(C(=O)NCC(Cc3ccccc3)N(C)C)c(C)c2c1 (centres undefined) 1.71%
CC(=O)Nc1ccc(CN2CCN(Cc3ccc(F)c(F)c3)C(CCO)C2)cc1 (centres undefined) -13.9%
O=C(CNC(=O)c1ccccc1F)OCC(=O)c1c[nH]c2ccccc12 -11.7%
CCN(CC)C(=O)CSc1nnc(-c2cnccn2)n1-c1ccc(C)cc1 -8.84%
O=S1(=O)CC(N2CCN(CCO)CC2)CN1Cc1cn(Cc2ccc(Cl)cc2)nn1 (centres undefined) -4.7%
CC(C)N(C(=O)COC(=O)c1ccccc1C(=O)N1CCN(c2ccc(F)cc2)CC1)C(C)C -12.1%
C=CCn1c(=S)sc2c(=O)[nH]c(C)nc21 5.17%
N#Cc1ccccc1Sc1ccccc1C(=O)OCC(=O)NC1CCCCC1 -2.35%
CCn1c(=S)[nH]c2cc(S(=O)(=O)N3CCOCC3)ccc21 3.25%
CCCCCCSc1nsc(N)n1 -2.31%
